# Laboratory results as given in PubChem BioAssay AID488977 (Johns Hopkins Ion Channel Center, 2010).
# Screen size: about 310,000 compounds; about 1,500 (0.48%) were called active.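 How the source made its calls: active means initial fluorescence not abnormally high and integrated response B-score, plate-corrected, over 3 SD above library mean; inactive means the rest.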 What follows is part of a selection rich in actives, with near analogues and random picks from the rest.
# Molecular target: High affinity choline transporter 1 (Homo sapiens) (UniProt Q9GZV3)
# Sequence (Q9GZV3 whole entry, looked up): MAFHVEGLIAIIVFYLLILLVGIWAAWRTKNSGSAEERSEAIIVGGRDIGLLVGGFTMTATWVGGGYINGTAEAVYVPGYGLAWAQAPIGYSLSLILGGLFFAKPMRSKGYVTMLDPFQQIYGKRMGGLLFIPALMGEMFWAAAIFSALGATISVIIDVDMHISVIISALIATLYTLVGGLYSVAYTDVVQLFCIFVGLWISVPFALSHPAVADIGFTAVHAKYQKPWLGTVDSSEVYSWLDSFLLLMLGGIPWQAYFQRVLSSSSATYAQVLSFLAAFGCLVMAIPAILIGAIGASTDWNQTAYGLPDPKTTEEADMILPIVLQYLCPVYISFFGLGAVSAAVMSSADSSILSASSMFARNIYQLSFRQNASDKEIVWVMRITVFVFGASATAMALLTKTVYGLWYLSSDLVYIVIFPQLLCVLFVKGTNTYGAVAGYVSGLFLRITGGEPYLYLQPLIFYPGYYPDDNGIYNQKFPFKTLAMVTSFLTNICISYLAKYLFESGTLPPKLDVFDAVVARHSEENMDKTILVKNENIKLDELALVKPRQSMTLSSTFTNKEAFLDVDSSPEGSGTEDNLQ
# Assay: CHT positive allosteric modulators, primary screen, cell-based, membrane potential dye, choline EC20 (AID 488977)
# Conditions: CHT-expressing cells, at 10 µM; B-score: hits give high values, LV-AA mutant CHT in HEK293 cells unless noted; outcome: LV-AA mutant CHT in HEK293 cells unless noted
Structure (SMILES),B-score,outcome
CCN1CCN(c2ccc([N+](=O)[O-])cc2C#N)CC1,inactive,
COC(=O)C1=C(c2ccccc2)C[C@@H]2CC[C@H]1N2C(=O)N1CCCCC1,inactive,
C=CC12CN(C)[C@@H]3C4CO[C@H](C[C@H]41)[C@]1(C(=O)Nc4ccccc41)[C@@H]32 (stereo not given in full),inactive,
COC(=O)C1=C(c2cc3ccccc3o2)C[C@@H]2CC[C@H]1N2C(=O)NC1CCCCC1,inactive,
Cc1nc2ccc(N3CCN(C)CC3)cc2nc1C,6.37 (active),
CNCC(O)c1cc(F)c(OCc2ccccc2)c(OCc2ccccc2)c1F (stereo not given),inactive,
CCCCn1c(=O)c(C(=O)Nc2ccccc2Cl)c(O)c2ccccc21,inactive,
O=C(N/N=C/c1c(O)n(C2CC2)c(=S)[nH]c1=O)c1ccccc1Cl,,inactive [setting not given]
COC(=O)C1=C(c2cc3ccccc3s2)C[C@@H]2CC[C@H]1N2C(=O)NCCO,inactive,
CC(=O)Nc1ccc(C(=O)C(Cc2ccccc2)N(C)C)cc1 (stereo not given),inactive,
O=[N+]([O-])c1cnc2ccc3ccccc3c2c1,inactive,
C/C(=N/O)c1ccc2ccc3ccccc3c2c1,inactive,
CCCCCn1c(=O)c(C(=O)NCc2ccccc2)c(O)c2ccccc21,inactive,
CN1CCN(c2cc(N3CCNCC3)ccc2[N+](=O)[O-])CC1,8.44 (active),
CCCCCn1c(=O)c(C(=O)Nc2c(C)n(C)n(-c3ccccc3)c2=O)c(O)c2ccccc21,8.71 (active),
